From PubChem BioAssay
The source made the active and inactive calls. Unless noted, how the calls were made is not given here.

What was measured:
[1] = test system: Wnt5a (protein binding on small-molecule microarray); assay: small molecules binding Wnt5a protein – biophysical, small-molecule microarray, 635/667 nm fluorescence, primary screen (AID 1142); details: 635 nm fluorescence, higher = more signal;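 further: fluorescence read at 667 nm with signal to noise per printed feature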
[2] = ATP-based viability of Huh7 replicon cells – cell-based, CellTiter-Glo luminescence, basal, 48 h, cytotoxicity control for HCV replication inhibitor project, primary screen (AID 1143); details: higher = more signal, called active from +8 up or from −8 down;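 further: Huh7 hepatoma cells carrying a hepatitis C replication reporter with no stimulus; test concentration not given here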
[3] = Pseudomonas biofilm growth suppression – PAO1 strain, BacTiter-Glo luminescence, LB-PBS, primary screen (AID 1144); details: P. aeruginosa PAO1 biofilm, 12 h, higher = more signal
[4] = basal CRE-LacZ reporter activity in PC12 – cell-based, unstimulated, primary screen (AID 1145); details: no forskolin, luminescence, 4.5 h, higher = more signal, called active from +8 up or from −8 down
[5] = forskolin-driven CRE-LacZ activity in PC12 – cell-based, CRE-LacZ reporter, forskolin-stimulated, primary screen (AID 1146); details: luminescence, 4.5 h, higher = more signal, called active from +8 up or from −8 down;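 further: PC12 cells with 6xCRE LacZ reporter stimulated by forskolin 10 µM; beta-galactosidase reporter signal reflecting CREB driven transcription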
[6] = target: Streptavidin (Streptomyces avidinii) (UniProt P22629); assay: compounds binding control protein streptavidin – biophysical, small-molecule microarray, 635/667 nm fluorescence, artefact control for SMM compound annotation, primary screen (AID 1147); details: higher = more signal;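 further: signal reflects streptavidin binding to arrayed compounds as a control protein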
[7] = probe aInhba binding on compound microarray – biochemical, small-molecule microarray, 635/667 nm fluorescence, primary screen (AID 1148); details: higher = more signal;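 further: score merges 667nm spot fluorescence with signal-to-noise for antibody binding to printed compounds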
[8] = target: Torsin-1A (Homo sapiens) (UniProt O14656); assay: TOR1A wild-type binding on microarray – cell lysate, small-molecule microarray, lysate, 635/667 nm, primary screen (AID 1149); details: COS7 hTOR1A-WT lysate, 635 nm fluorescence, higher = more signal
[9] = target: Torsin-1A (Homo sapiens) (UniProt O14656); assay: torsin A mutant lysate binding on microarrays – cell lysate, small-molecule microarray, COS7 lysate, 635/667 nm fluorescence, primary screen (AID 1150); details: COS7 hTOR1A mutant lysate, 635 nm fluorescence, higher = more signal;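 further: score pools 667 nm emission and signal to noise measuring lysate protein binding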
[10] = test system: Sonic hedgehog protein (Shh); assay: Sonic hedgehog microarray binding compounds – biochemical, small-molecule microarray, 635/667 nm fluorescence, primary screen (AID 1151); details: 635 nm fluorescence, higher = more signal;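 further: Shh protein binding to compounds spotted on small-molecule microarray slides; score combines spot fluorescence intensity with signal-to-noise across triplicate slides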
[11] = optical density shifts of acrAB sulA E. coli – strain DRC41, OD650, 48 h, E. coli filamentation inducer project, primary screen (AID 1152); details: higher = more signal, called active from +8 up or from −8 down;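 further: E. coli MC1000 strain DRC41 lacking acrAB efflux pump and sulA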
[12] = probe aLefty1 binding on compound microarray – biochemical, small-molecule microarray, 635/667 nm fluorescence, primary screen (AID 1153); details: higher = more signal;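 further: score merges spot fluorescence with signal-to-noise ratio from the scanned slide images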
[13] = plasmodial surface anion channel blockers, osmotic lysis – cell-based, P. falciparum Indochina, OD700, 1 h, primary screen (AID 1154); details: P. falciparum Indochina infected RBC osmotic lysis, higher = more signal, called active from +8 up or from −8 down
[14] = plasmodial surface anion channel blockers, osmotic lysis – cell-based, P. falciparum Indochina, OD700, 2 h, primary screen (AID 1155);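 further: lysis reports solute entry through the parasite surface anion channel PSAC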; details: P. falciparum Indochina infected erythrocytes, higher = more signal, called active from +8 up or from −8 down
[15] = changes in parasitized red cell lysis, either direction – P. falciparum Indochina, OD700, 3 h, PSAC antagonist project, primary screen (AID 1156); details: P. falciparum-infected erythrocytes, osmotic lysis, higher = more signal, called active from +8 up or from −8 down
[16] = plasmodial surface anion channel blockers, osmotic lysis – cell-based, P. falciparum Indochina, OD700, 18 h, primary screen (AID 1157); details: P. falciparum Indochina infected erythrocytes, osmotic lysis OD700, 18 h; higher = more signal, called active from +8 up or from −8 down
[17] = S6 kinase pathway phospho-S6 level changes – cell-based, A549, cytoblot, luminescence, serum-stimulated, primary screen (AID 1158); details: 5 h, higher = more signal;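 further: serum-stimulated A549 lung adenocarcinoma cells; signal is phosphorylated S6 detected by cytoblot immunostaining with HRP secondary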
[18] = target: NADPH oxidase 2 (Homo sapiens) (UniProt P04839); assay: compounds shifting NOX2 Amplex Red fluorescence – cell-based, HEK293-NOX2, PMA-stimulated, NOX inhibitor project, primary screen (AID 1159); details: 45 min, higher = more signal, called active from +8 up or from −8 down; further: test concentration not given here
[19] = target: NADPH oxidase 4 (Homo sapiens) (UniProt Q9NPH5); assay: compounds shifting NOX4 Amplex Red fluorescence – cell-based, HEK293-NOX4, tetracycline-induced, NOX inhibitor project, primary screen (AID 1160); details: HEK293-NOX4, Amplex Red H2O2 fluorescence, 45 min; higher = more signal, called active from +8 up or from −8 down
[20] = target: NADPH oxidase 5 (Homo sapiens) (UniProt Q96PH1); assay: compounds shifting NOX5 Amplex Red fluorescence – cell-based, HEK293-NOX5, NOX inhibitor project, primary screen (AID 1161); details: HEK293-NOX5, ionomycin, 45 min, higher = more signal
NADPH oxidase 5 (Homo sapiens), sequence (Q96PH1 whole entry, looked up): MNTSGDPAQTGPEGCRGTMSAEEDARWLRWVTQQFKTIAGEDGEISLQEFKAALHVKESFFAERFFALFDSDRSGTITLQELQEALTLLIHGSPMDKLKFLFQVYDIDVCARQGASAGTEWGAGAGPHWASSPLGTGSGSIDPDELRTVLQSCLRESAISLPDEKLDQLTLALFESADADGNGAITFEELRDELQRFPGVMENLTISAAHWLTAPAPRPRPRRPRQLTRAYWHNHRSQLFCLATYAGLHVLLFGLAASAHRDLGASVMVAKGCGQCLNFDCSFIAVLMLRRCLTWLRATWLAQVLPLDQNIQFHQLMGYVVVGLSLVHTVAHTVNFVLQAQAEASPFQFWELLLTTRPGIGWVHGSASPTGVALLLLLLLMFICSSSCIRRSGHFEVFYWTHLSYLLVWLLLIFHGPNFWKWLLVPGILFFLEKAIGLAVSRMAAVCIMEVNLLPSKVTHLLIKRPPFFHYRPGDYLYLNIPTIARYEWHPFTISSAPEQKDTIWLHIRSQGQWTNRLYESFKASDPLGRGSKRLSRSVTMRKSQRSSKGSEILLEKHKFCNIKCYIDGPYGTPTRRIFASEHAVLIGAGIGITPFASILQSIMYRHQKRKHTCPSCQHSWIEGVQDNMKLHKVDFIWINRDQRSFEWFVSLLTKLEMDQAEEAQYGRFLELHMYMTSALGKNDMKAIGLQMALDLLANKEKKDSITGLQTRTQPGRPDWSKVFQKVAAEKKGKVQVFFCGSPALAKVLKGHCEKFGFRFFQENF

Streptavidin (Streptomyces avidinii), sequence (P22629 whole entry, looked up): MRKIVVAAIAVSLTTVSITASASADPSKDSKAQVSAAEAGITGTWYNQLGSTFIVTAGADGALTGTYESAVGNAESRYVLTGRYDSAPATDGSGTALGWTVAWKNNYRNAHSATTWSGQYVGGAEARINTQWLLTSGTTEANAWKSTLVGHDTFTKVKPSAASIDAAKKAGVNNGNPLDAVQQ
Torsin-1A (Homo sapiens), sequence (O14656 whole entry, looked up): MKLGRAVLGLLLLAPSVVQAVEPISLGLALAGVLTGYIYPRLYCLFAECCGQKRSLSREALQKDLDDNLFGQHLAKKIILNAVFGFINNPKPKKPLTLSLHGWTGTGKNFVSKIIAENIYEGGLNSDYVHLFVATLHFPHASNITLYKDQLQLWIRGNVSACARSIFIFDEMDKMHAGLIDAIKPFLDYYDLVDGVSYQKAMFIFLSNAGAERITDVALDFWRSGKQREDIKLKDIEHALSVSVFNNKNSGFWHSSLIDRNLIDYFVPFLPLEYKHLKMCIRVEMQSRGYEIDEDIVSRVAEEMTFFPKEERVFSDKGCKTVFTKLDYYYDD
NADPH oxidase 2 (Homo sapiens), sequence (P04839 whole entry, looked up): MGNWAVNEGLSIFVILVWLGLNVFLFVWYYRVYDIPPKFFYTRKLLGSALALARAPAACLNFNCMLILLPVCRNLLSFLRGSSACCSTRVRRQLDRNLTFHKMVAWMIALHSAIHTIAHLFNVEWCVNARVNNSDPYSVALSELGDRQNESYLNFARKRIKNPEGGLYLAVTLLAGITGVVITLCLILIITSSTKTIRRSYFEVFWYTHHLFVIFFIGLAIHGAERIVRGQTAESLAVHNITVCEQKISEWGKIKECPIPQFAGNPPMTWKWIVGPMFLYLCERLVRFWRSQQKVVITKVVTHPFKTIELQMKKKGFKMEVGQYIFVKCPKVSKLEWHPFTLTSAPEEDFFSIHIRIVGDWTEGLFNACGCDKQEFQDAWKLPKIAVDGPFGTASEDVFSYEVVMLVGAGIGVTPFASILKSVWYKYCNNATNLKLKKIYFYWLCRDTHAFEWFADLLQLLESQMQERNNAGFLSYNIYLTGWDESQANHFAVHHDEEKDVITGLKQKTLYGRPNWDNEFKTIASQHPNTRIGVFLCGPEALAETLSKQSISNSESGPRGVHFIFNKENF
NADPH oxidase 4 (Homo sapiens), sequence (Q9NPH5 whole entry, looked up): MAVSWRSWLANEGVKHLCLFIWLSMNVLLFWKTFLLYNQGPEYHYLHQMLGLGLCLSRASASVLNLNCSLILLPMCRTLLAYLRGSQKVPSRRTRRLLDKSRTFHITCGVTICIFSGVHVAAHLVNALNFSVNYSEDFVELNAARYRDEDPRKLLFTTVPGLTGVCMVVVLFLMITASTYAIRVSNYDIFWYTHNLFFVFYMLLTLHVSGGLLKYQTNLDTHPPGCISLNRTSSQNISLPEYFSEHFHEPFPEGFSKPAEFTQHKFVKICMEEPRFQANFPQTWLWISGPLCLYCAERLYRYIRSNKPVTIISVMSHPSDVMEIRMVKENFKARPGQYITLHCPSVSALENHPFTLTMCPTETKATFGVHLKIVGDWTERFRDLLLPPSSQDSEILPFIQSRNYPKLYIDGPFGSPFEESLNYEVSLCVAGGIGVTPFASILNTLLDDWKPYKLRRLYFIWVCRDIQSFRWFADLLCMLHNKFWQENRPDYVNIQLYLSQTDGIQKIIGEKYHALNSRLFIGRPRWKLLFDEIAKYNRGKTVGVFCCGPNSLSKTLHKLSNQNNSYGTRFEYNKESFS

Row | Structure (SMILES) | composite z-score [1] | z-score [2] | z-score [3] | z-score [4] | z-score [5] | composite z-score [6] | composite z-score [7] | composite z-score [8] | composite z-score [9] | composite z-score [10] | z-score [11] | composite z-score [12] | z-score [13] | z-score [14] | z-score [15] | z-score [16] | z-score [17] | z-score [18] | z-score [19] | z-score [20]
1 | C#CCCCON=C1C[C@@H](O)[C@@H](O)[C@@H]2[C@@H]3C(=O)N(Cc4ccccc4)C(=O)[C@@H]3CC[C@H]12 | 0.203 | -3.22 (inactive) | -1.13 (inactive) | 0.793 (inactive) | -0.645 (inactive) | 0.0194 | -0.209 | 0.289 | -0.0292 | 0.985 | 0.362 (inactive) | -0.111 | 1.38 (inactive) | -0.506 (inactive) | 0.659 (inactive) | -1.29 (inactive) | 0.69 | 0.162 (inactive) | 0.196 (inactive) | -0.36
2 | CC(C)(C)OC(=O)CC[C@]1(C(N)=O)COC(c2ccc(OCCCO)cc2)=N1 | 0.681 | 0.0853 (inactive) | 0.361 (inactive) | -0.585 (inactive) | -0.438 (inactive) | 0.248 | 0.923 | 0.833 | 0.493 | -0.769 | 0.311 (inactive) | 0.802 | 0.75 (inactive) | -0.267 (inactive) | 0.295 (inactive) | 0.0515 (inactive) | -0.777 | 0.381 (inactive) | -0.585 (inactive) | 0.612
3 | O=C(NN=C1C[C@@H](O)[C@@H](O)[C@@H]2[C@@H]3C(=O)N(c4cccc(Oc5ccccc5)c4)C(=O)[C@@H]3CC[C@@H]12)OCc1ccccc1 | -0.0255 | -0.033 (inactive) | -0.0198 (inactive) | 1.6 (inactive) | -0.227 (inactive) | 0.504 | -0.183 | 0.212 | 0.31 | -0.376 | -0.385 (inactive) | 0.101 | 2.57 (inactive) | 0.237 (inactive) | 1.09 (inactive) | 0.0572 (inactive) | -0.818 | 1.05 (inactive) | -2.06 (inactive) | 0.134
4 | CCCCCCc1nc(CCCc2cc3c(c(CCCCCC)n2)[Si](C(C)C)(C(C)C)O[C@H]3c2ccccc2)cc2c1[Si](C(C)C)(C(C)C)O[C@H]2c1ccccc1 | -0.0661 | -0.636 (inactive) | 0.182 (inactive) | -0.0106 (inactive) | -0.222 (inactive) | 0.0479 | -0.0972 | -0.285 | -0.0949 | 0.406 | -1.58 (inactive) | -0.244 | 0.963 (inactive) | 0.165 (inactive) | 0.97 (inactive) | 0.0888 (inactive) | -0.415 | -4.87 (inactive) | 0.859 (inactive) | -1.07
5 | O=C1[C@H]2[C@H]3[C@H](O)[C@H](O)CC(=NO[C@@H]4O[C@H](CO)[C@@H](O)[C@H](O)[C@H]4O)[C@@H]3CC[C@H]2C(=O)N1c1ccc(F)cc1F | 0.166 | 0.115 (inactive) | 0.593 (inactive) | 0.0711 (inactive) | 0.767 (inactive) | 0.38 | -0.0719 | 0.851 | 1.1 | 0.51 | 0.178 (inactive) | -0.0145 | -0.219 (inactive) | 0.363 (inactive) | -0.444 (inactive) | 0.205 (inactive) | -0.709 | 0.455 (inactive) | 0.199 (inactive) | -0.606
6 | COc1ccccc1CN1C(=O)c2ccccc2[C@@H](C(=O)NCC(F)(F)F)[C@@H]1c1ccc(CO)cc1 | 0.324 | -1.92 (inactive) | -1.6 (inactive) | 0.504 (inactive) | -1.28 (inactive) | 0.299 | 0.16 | 0.156 | 0.336 | 1.92 | 1.22 (inactive) | -0.242 | 2.54 (inactive) | 0.346 (inactive) | -0.114 (inactive) | 0.547 (inactive) | -0.189 | 0.629 (inactive) | 0.732 (inactive) | -0.0947
7 | CN(C)C(=O)[C@@]1(Cc2ccccc2)N=C(c2ccc(OCCCO)cc2)O[C@H]1c1ccccc1CN=[N+]=[N-] | 1.45 | -2.26 (inactive) | 0.456 (inactive) | 0.974 (inactive) | -0.55 (inactive) | 1.5 | 0.696 | 0.526 | 1.79 | -0.122 | 0.374 (inactive) | 0.981 | 14.9 (active) | 1.15 (inactive) | 0.882 (inactive) | 0.0009 (inactive) | -0.474 | -1.75 (inactive) | 1.17 (inactive) | 0.163
8 | COC(=O)[C@@H]1CCCN1C(=O)[C@@H](C)CO | 0.111 | -2.44 (inactive) | -0.985 (inactive) | -0.347 (inactive) | -0.397 (inactive) | 0.746 | -0.183 | 1.26 | 0.546 | 0.202 | -0.926 (inactive) | -0.147 | 0.34 (inactive) | -0.603 (inactive) | 0.864 (inactive) | -1.69 (inactive) | 1.4 | -0.366 (inactive) | -0.739 (inactive) | -1.15
9 | O=C1O[C@@H](c2ccccc2)[C@@H](c2ccccc2)N2[C@@H](c3ccc(O)cc3)[C@]3(C(=O)Nc4ccccc43)[C@@H](C(=O)O)[C@H]12 | -0.0286 | -4.36 (inactive) | 0.0547 (inactive) | 0.568 (inactive) | 0.532 (inactive) | 0.0078 | 0.0442 | 0.509 | 0.548 | -0.192 | 0.772 (inactive) | -0.0536 | 1.41 (inactive) | -0.968 (inactive) | 1.11 (inactive) | -1.77 (inactive) | 1.87 | -0.215 (inactive) | -0.652 (inactive) | 0.0434
